Measurements from PubChem BioAssay (NCI).
The panel holds about 83,000 compounds, 20% with a hit somewhere; the sample as a whole holds those more often.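 The endpoint reported here, percent growth, reads 100 for growth as untreated, 0 for no net growth and -100 for all cells dead.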 Activity calls are given as the source filed them. Rule for the calls: active = growth percent below 10; inactive = the rest.

Legend:
Assay in all cases: NCI-60 one-dose screen, 48 h (100 = growth as untreated, 0 = no growth, -100 = all killed)
Settings in all cases: 10 µM unless noted
SK-MEL-2 melanoma = system: SK-MEL-2 melanoma
EKVX NSCLC = system: EKVX NSCLC
SN12C renal = system: SN12C renal
UO-31 renal = system: UO-31 renal
TK-10 renal = system: TK-10 renal
ACHN renal = system: ACHN renal
CAKI-1 renal = system: CAKI-1 renal
A498 renal = system: A498 renal
CCRF-CEM leukemia = system: CCRF-CEM leukemia
MOLT-4 leukemia = system: MOLT-4 leukemia

Measured: growth

O=C(CSc1nnc(-c2cccs2)n1-c1ccccc1)Nc1ccccc1
inactive: SK-MEL-2 melanoma 108% | EKVX NSCLC 76.7% | SN12C renal 83.5% | UO-31 renal 64.4% | TK-10 renal 105% | ACHN renal 59.6% | CAKI-1 renal 63.6% | A498 renal 84.9% | CCRF-CEM leukemia 93.7% | MOLT-4 leukemia 93.6%

O=[N+]([O-])c1ccc(NC(=S)NNC(=S)Nc2ccc(Br)cc2)cc1
inactive: SK-MEL-2 melanoma 105% | EKVX NSCLC 83.5% | SN12C renal 88.3% | UO-31 renal 70% | TK-10 renal 127% | ACHN renal 70.8% | CAKI-1 renal 75.6% | A498 renal 82.5% | CCRF-CEM leukemia 89.1% | MOLT-4 leukemia 74.9%

CC1(C)CC[C@]2(C(=O)O)CC[C@]3(C)C(=CC[C@@H]4[C@@]5(C)CC[C@H](NOCCCN)C(C)(C)[C@@H]5CC[C@]43C)[C@@H]2C1
inactive: SK-MEL-2 melanoma 93.3% | EKVX NSCLC 83.9% | SN12C renal 83.5% | UO-31 renal 71.4% | TK-10 renal 122% | ACHN renal 97.8% | CAKI-1 renal 93.7% | A498 renal 110% | CCRF-CEM leukemia 66.4% | MOLT-4 leukemia 75.3%

Cc1ccc(/C=N/Nc2nc(Nc3ccccc3)nc(Nc3ccc(S(N)(=O)=O)cc3)n2)cc1
inactive: SK-MEL-2 melanoma 77.8% | EKVX NSCLC 78.1% | SN12C renal 82.5% | UO-31 renal 68.1% | TK-10 renal 94.5% | ACHN renal 61.2% | CAKI-1 renal 61% | A498 renal 54.7% | CCRF-CEM leukemia 42% | MOLT-4 leukemia 40.4%

CCCCSC1=C(Cl)CN(c2ccc(Cl)cc2)C1=O
inactive: SK-MEL-2 melanoma 103% | EKVX NSCLC 101% | SN12C renal 104% | UO-31 renal 91.1% | TK-10 renal 140% | ACHN renal 104% | CAKI-1 renal 93.9% | A498 renal 101% | CCRF-CEM leukemia 89.9% | MOLT-4 leukemia 86.2%

O=c1[nH][nH]c(-c2ccc(F)cc2)c1-c1nc2ccccc2s1
inactive: SK-MEL-2 melanoma 100% | EKVX NSCLC 90.1% | SN12C renal 82% | UO-31 renal 87.3% | TK-10 renal 154% | ACHN renal 95.1% | CAKI-1 renal 87.1% | A498 renal 67.9% | CCRF-CEM leukemia 86.6% | MOLT-4 leukemia 95.8%

Clc1ccc2[nH]cc(-c3cncn3CCc3ccc4c(c3)OCO4)c2c1
inactive: SK-MEL-2 melanoma 86.4% | EKVX NSCLC 48% | SN12C renal 77% | UO-31 renal 51.9% | TK-10 renal 96.9% | ACHN renal 78.4% | CAKI-1 renal 35.6% | A498 renal 56.3% | CCRF-CEM leukemia 64.2% | MOLT-4 leukemia 60.4%

COc1ccccc1/C=C/C(=O)c1nnn(-c2ccc(F)cc2)c1C
inactive: SK-MEL-2 melanoma 93.2% | EKVX NSCLC 69.3% | SN12C renal 68.5% | UO-31 renal 38.1% | TK-10 renal 110% | ACHN renal 46.1% | CAKI-1 renal 38.5% | A498 renal 66.8% | CCRF-CEM leukemia 14% | MOLT-4 leukemia 45%

CN1CCC[C@]2(C)[C@H]3CC[C@@H]4[C@@H]5[C@H]6OC[C@@]5(CCC6(C)C)CC[C@@]4(C)[C@]3(C)CC[C@H]2C1(C)C
inactive: SK-MEL-2 melanoma 108% | EKVX NSCLC 99.6% | SN12C renal 88.9% | UO-31 renal 91.5% | TK-10 renal 108% | ACHN renal 86.9% | CAKI-1 renal 10.4% | A498 renal 90.1% | CCRF-CEM leukemia 66.4% | MOLT-4 leukemia 37.7%

CC(=O)OCCCCN1C=C/C(=C\C(=O)n2ccc3ccccc32)c2ccccc21
inactive: SK-MEL-2 melanoma 113% | EKVX NSCLC 75% | SN12C renal 108% | UO-31 renal 71.6% | TK-10 renal 147% | ACHN renal 94.8% | CAKI-1 renal 79.8% | A498 renal 121% | CCRF-CEM leukemia 102% | MOLT-4 leukemia 98%

C[C@H](Nc1ncnc2ccc(-c3cnc(Cl)c(NS(C)(=O)=O)c3)cc12)c1ccccc1
inactive: SN12C renal 13.4%
active: SK-MEL-2 melanoma -84.9% | EKVX NSCLC -34.3% | UO-31 renal -63.5% | TK-10 renal -82.3% | ACHN renal 9.8% | CAKI-1 renal -22.4% | A498 renal -23.8% | CCRF-CEM leukemia 7.38% | MOLT-4 leukemia -16.5%

COC(=O)c1ccc(NC2=C(Cl)C(=O)C(C)=C(C)C2=O)cc1
active: CCRF-CEM leukemia 9.06% | MOLT-4 leukemia 9.07%
inactive: SK-MEL-2 melanoma 69.1% | EKVX NSCLC 53.2% | SN12C renal 80.2% | UO-31 renal 65.1% | TK-10 renal 112% | ACHN renal 63.2% | CAKI-1 renal 43.3% | A498 renal 58.6%

COc1ccc([C@H]2C(=O)N(c3cc(OC)c(OC)c(OC)c3)[C@@H]2c2ccc(OC)c(O)c2)cc1
active: SK-MEL-2 melanoma 9.11% | A498 renal -29.9%
inactive: EKVX NSCLC 46.1% | SN12C renal 30.4% | UO-31 renal 26.9% | TK-10 renal 110% | ACHN renal 28.4% | CAKI-1 renal 24.5% | CCRF-CEM leukemia 18.9% | MOLT-4 leukemia 13.4%
